Data reported in PubChem BioAssay (NCI).
This is part of a sample that, as a whole, favours compounds with a hit. Of some 83,000 tested, about 20% had one in any assay.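 How to read the values: 0–100, growth inhibition (40 = 60% inhibited); 0, no net growth; -100 to 0, cell death (-40 = 40% of starting cells died; -100 = all dead).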 A number with no mark means an inactive call. Activity calls are given as the source filed them. How the source made its calls: active means growth percent below 10; inactive means the rest.

Key:
Test in all cases: NCI-60 one-dose screen, 48 h (100 = growth as untreated, 0 = no growth, -100 = all killed)
Details in all cases: 10 µM unless noted
SK-MEL-2 melanoma = tested on: SK-MEL-2 melanoma
EKVX NSCLC = tested on: EKVX NSCLC
SN12C renal = tested on: SN12C renal
UO-31 renal = tested on: UO-31 renal
TK-10 renal = tested on: TK-10 renal
ACHN renal = tested on: ACHN renal
CAKI-1 renal = tested on: CAKI-1 renal
A498 renal = tested on: A498 renal
CCRF-CEM leukemia = tested on: CCRF-CEM leukemia
MOLT-4 leukemia = tested on: MOLT-4 leukemia

SMILES: C#Cc1cc(C(=O)Nc2ccc(CNCCN3CCOCC3)c(C(F)(F)F)c2)ccc1C
- growth (SK-MEL-2 melanoma): 104%
- growth (EKVX NSCLC): 84.7%
- growth (SN12C renal): 93.5%
- growth (UO-31 renal): 72.7%
- growth (TK-10 renal): 108%
- growth (ACHN renal): 98.4%
- growth (CAKI-1 renal): 82.7%
- growth (A498 renal): 90.4%
- growth (CCRF-CEM leukemia): 98.7%
- growth (MOLT-4 leukemia): 81.6%

SMILES: Clc1cccc(/C=N/Nc2nc(N/N=C/c3cccc(Cl)c3)nc(N3CCCCC3)n2)c1
- growth (SK-MEL-2 melanoma): 86.1%
- growth (EKVX NSCLC): 78.4%
- growth (SN12C renal): 92.4%
- growth (UO-31 renal): 76.7%
- growth (TK-10 renal): 106%
- growth (ACHN renal): 101%
- growth (CAKI-1 renal): 92.4%
- growth (A498 renal): 92.2%
- growth (CCRF-CEM leukemia): 75%
- growth (MOLT-4 leukemia): 68.7%

SMILES: CC(C)[C@H]1c2[nH]c3ccccc3c2C[C@H]2C(=O)N(CCCCCCC(=O)NO)CC(=O)N12
- growth (SK-MEL-2 melanoma): 86.8%
- growth (EKVX NSCLC): 93%
- growth (SN12C renal): 90.2%
- growth (UO-31 renal): 83.2%
- growth (TK-10 renal): 72%
- growth (ACHN renal): 98.2%
- growth (CAKI-1 renal): 86.2%
- growth (A498 renal): 90%
- growth (CCRF-CEM leukemia): 27.8%
- growth (MOLT-4 leukemia): 34.6%

SMILES: NC1[C@H]2CN(c3cnc(C(=O)Nc4cc(F)cc5cccnc45)cn3)C[C@@H]12 (stereo not given in full)
- growth (SK-MEL-2 melanoma): 92.5%
- growth (EKVX NSCLC): 82.1%
- growth (SN12C renal): 69.8%
- growth (UO-31 renal): 44.6%
- growth (TK-10 renal): 87.7%
- growth (ACHN renal): 32.5%
- growth (CAKI-1 renal): 49.9%
- growth (A498 renal): 75.4%
- growth (CCRF-CEM leukemia): 30%
- growth (MOLT-4 leukemia): 18.1%

SMILES: CCOC(=O)C1=C(C)NC(C)=C(C(=O)OCc2ccccc2)C1c1cccc(C#N)c1 (stereo not given)
- growth (SK-MEL-2 melanoma): 24.9%
- growth (EKVX NSCLC): 37.1%
- growth (SN12C renal): 36.5%
- growth (UO-31 renal): 43.8%
- growth (TK-10 renal): 83.7%
- growth (ACHN renal): 47.1%
- growth (CAKI-1 renal): 32.4%
- growth (A498 renal): -4.45% (active)
- growth (CCRF-CEM leukemia): 25.5%
- growth (MOLT-4 leukemia): 31.5%

SMILES: O=C(CSc1nc2ccccc2c(=O)n1-c1ccc(Cl)cc1)N/N=C/c1ccc(Oc2ccc(Cl)cc2)cc1
- growth (SK-MEL-2 melanoma): 54.3%
- growth (EKVX NSCLC): 40.8%
- growth (SN12C renal): 45.3%
- growth (UO-31 renal): 93.1%
- growth (TK-10 renal): 39.7%
- growth (ACHN renal): 63.5%
- growth (CAKI-1 renal): 33%
- growth (A498 renal): -42.3% (active)
- growth (CCRF-CEM leukemia): -2.67% (active)
- growth (MOLT-4 leukemia): -25.1% (active)

SMILES: C#C[C@]1(O)CC[C@H]2[C@@H]3CC=C4c5sc(Nc6cccc(F)c6)nc5CC[C@]4(C)[C@H]3CC[C@@]21C
- growth (SK-MEL-2 melanoma): 27.8%
- growth (EKVX NSCLC): 25%
- growth (SN12C renal): 45.6%
- growth (UO-31 renal): 17.1%
- growth (TK-10 renal): 65.1%
- growth (ACHN renal): 35%
- growth (CAKI-1 renal): 7.13% (active)
- growth (A498 renal): 31.7%
- growth (CCRF-CEM leukemia): 8.66% (active)
- growth (MOLT-4 leukemia): 5.5% (active)

SMILES: Cc1ccc2c(n1)C(=O)C(Cl)=C(Nc1cccc(C(F)(F)F)c1)C2=O
- growth (SK-MEL-2 melanoma): 99.7%
- growth (EKVX NSCLC): 58.1%
- growth (SN12C renal): 85.8%
- growth (UO-31 renal): -67.7% (active)
- growth (TK-10 renal): 127%
- growth (ACHN renal): -96.2% (active)
- growth (CAKI-1 renal): 81.8%
- growth (A498 renal): 86%
- growth (CCRF-CEM leukemia): 4.32% (active)
- growth (MOLT-4 leukemia): 6.52% (active)

SMILES: COc1cc(C(=O)c2cc(C(C)=O)c3ccc(C)cn23)cc(OC)c1OC
- growth (SK-MEL-2 melanoma): 37.5%
- growth (EKVX NSCLC): 46.5%
- growth (SN12C renal): 42.4%
- growth (UO-31 renal): 44%
- growth (TK-10 renal): 76.3%
- growth (ACHN renal): 51.3%
- growth (CAKI-1 renal): 34.3%
- growth (A498 renal): 38.3%
- growth (CCRF-CEM leukemia): 47.1%
- growth (MOLT-4 leukemia): 28.5%

SMILES: CN1CCN(Cc2ccc(/C=N/Nc3ccnc4cc(Cl)ccc34)cc2)CC1
- growth (SK-MEL-2 melanoma): 113%
- growth (EKVX NSCLC): 82.6%
- growth (SN12C renal): 87.9%
- growth (UO-31 renal): 78.8%
- growth (TK-10 renal): 162%
- growth (ACHN renal): 90.5%
- growth (CAKI-1 renal): 77.5%
- growth (A498 renal): 111%
- growth (CCRF-CEM leukemia): 56.9%
- growth (MOLT-4 leukemia): 63.1%

SMILES: O=S(=O)(NCCCNc1nccc(-c2[nH]c(-c3ccccc3)nc2-c2ccc(F)c(O)c2)n1)c1ccccc1
- growth (SK-MEL-2 melanoma): 31.6%
- growth (EKVX NSCLC): 102%
- growth (SN12C renal): 107%
- growth (UO-31 renal): 144%
- growth (TK-10 renal): 154%
- growth (ACHN renal): 95.4%
- growth (CAKI-1 renal): 105%
- growth (A498 renal): 114%
- growth (CCRF-CEM leukemia): 47.9%
- growth (MOLT-4 leukemia): 51.3%

SMILES: O=[N+]([O-])c1ccc(NC(=S)NNC(=S)Nc2ccc(F)cc2)cc1
- growth (SK-MEL-2 melanoma): 105%
- growth (EKVX NSCLC): 94.8%
- growth (SN12C renal): 90.7%
- growth (UO-31 renal): 70.2%
- growth (TK-10 renal): 103%
- growth (ACHN renal): 78.9%
- growth (CAKI-1 renal): 68.7%
- growth (A498 renal): 81.4%
- growth (CCRF-CEM leukemia): 103%
- growth (MOLT-4 leukemia): 80.8%

SMILES: CC(=O)c1cc(C(=O)N2c3ccccc3Sc3ccccc32)n2c1ccc1ccccc12
- growth (SK-MEL-2 melanoma): 38.3%
- growth (EKVX NSCLC): 78.4%
- growth (SN12C renal): 86.7%
- growth (UO-31 renal): 64.6%
- growth (TK-10 renal): 107%
- growth (ACHN renal): 50.1%
- growth (CAKI-1 renal): 46.8%
- growth (A498 renal): 30.1%
- growth (CCRF-CEM leukemia): 35.9%
- growth (MOLT-4 leukemia): 54.7%
